Broadly, the AC50 is the midpoint of the concentration-response curve, whichever way the signal moves.

Test [1] is described as follows: APR_HepG2_NuclearSize_72hr: Apredica 72-hour HepG2 Assay for Nuclear Size (AID 2282925). The conditions noted are these: high-content imaging, actives raise or lower the signal. The procedure, abridged: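 Compounds (0.39–200 uM, final DMSO 0.5%) were applied to HepG2 for 72 hr. Cells were then formaldehyde-fixed, permeabilized and labelled with Hoechst 33342. Nuclear diameter was quantified from six images per well.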

Test [2] in a line: ATG_CRE_CIS: Attagene CIS-FACTORIAL HepG2 Assay for human cAMP Responsive Element (CRE) binding protein 3 (AID 2282926). The conditions noted are these: HepG2 CRE cis-reporter, Attagene multiplexed mRNA; actives raise or lower the signal. Summed up: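 Capillary electrophoresis of 6-FAM-labelled, HpaI-digested PCR products quantified reporter transcripts. These came from HepG2 transiently transfected with cis-element reporters and exposed to test chemicals for 24 hours, with DMSO defining baseline activity.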

For test [3], the target named is CCAAT/enhancer-binding protein beta (Homo sapiens) (UniProt P17676). Briefly: ATG_C_EBP_CIS: Attagene CIS-FACTORIAL HepG2 Assay for human CCAAT/Enhancer Binding Protein (C/EBP) beta (AID 2282927). Conditions: HepG2 Attagene cis-factorial transcription factor reporter; actives raise or lower the signal. The procedure, abridged:
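Chemical-treated HepG2 cells (24 h) bearing cis-regulated reporter constructs were processed for total RNA, then reverse transcription, PCR amplification, fluorescent primer extension and fragment analysis; gain- and loss-of-signal were fitted against DMSO.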

Test [4] is described as follows: ATG_CMV_CIS: Attagene CIS-FACTORIAL HepG2 Assay for human CMV (Internal Marker) (AID 2282928).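 Also: endpoint acts as a background internal control marker rather than a target.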 The conditions noted are these: HepG2 CMV promoter reporter, transcription factor profiling; actives raise or lower the signal. Summed up:
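Readout: fluorescent reporter cDNA fragments separated by capillary electrophoresis after RT-PCR and HpaI cut. Cells: HepG2 carrying transfected cis-promoter reporter constructs, dosed 24 h. Endpoint serves as background internal-marker control, fit bidirectionally versus DMSO.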

Test [5] in a line: ATG_DR4_LXR_CIS: Attagene CIS-FACTORIAL HepG2 Assay for human Liver X Receptor (LXR), DR4 submotif (AID 2282929). The conditions noted are these: HepG2 Attagene DR4 cis-reporter, mRNA transcription; actives raise or lower the signal. The procedure, abridged: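 HepG2, transient MRTU transfection, cis-element (DR4) promoter; 24 h compound exposure; total RNA → oligo(dT) RT → PCR → 6-FAM primer extension → HpaI cut → CE. Gain/loss vs DMSO, bidirectional fit.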

Test [6] has as its target Aryl hydrocarbon receptor (Homo sapiens) (UniProt P35869). Briefly: ATG_Ahr_CIS: Attagene CIS-FACTORIAL HepG2 Assay for human Aryl Hydrocarbon Receptor (Ahr) (AID 2282930). Conditions: HepG2 AhR cis-factorial reporter transcription; actives raise or lower the signal. Summed up: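 Following 24 h of chemical dosing, transfected HepG2 liver cells with cis-driven reporter units were lysed for RNA; reporter mRNA was quantified via RT-PCR and capillary electrophoresis, and responses fitted bidirectionally from DMSO.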

Test [7] in a line: ATG_AP_2_CIS: Attagene CIS-FACTORIAL HepG2 Assay for human Activator Protein 2 (AP-2) (AID 2282932). The conditions noted are these: HepG2 AP-2 cis-reporter, Attagene transcription factor profiling; actives raise or lower the signal. The procedure, abridged: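 Assay in transfected HepG2 with promoter-regulated reporters, 24 h incubation after dosing. Signal is reporter mRNA fluorescence (RT-PCR, capillary electrophoresis), analysed for both increases and decreases relative to DMSO controls.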

Test [8] can be described thus: ATG_BRE_CIS: Attagene CIS-FACTORIAL HepG2 Assay for human Bone Morphogenetic Protein (BMP) Response Element (BRE) (AID 2282933). Conditions: HepG2 BMP response element reporter, Attagene transcription factor profiling; actives raise or lower the signal. Summed up: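 Endogenous transcription factor activity read in transiently transfected HepG2 cells after 24 h chemical exposure. Bidirectional curve fitting against DMSO; readout is reporter transcript level by RT-PCR with capillary electrophoresis of labelled products.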

Test [9] concerns the target Retinoic acid receptor alpha (Homo sapiens) (UniProt P10276). In words: ATG_DR5_RAR_CIS: Attagene CIS-FACTORIAL HepG2 Assay for human Retinoic Acid Receptor Alpha (RARE), DR5 submotif (AID 2282934).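 As to AC50: reporter responds to endogenous RAR alpha beta and gamma in HepG2 not RARA alone.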 The conditions noted are these: HepG2 Attagene cis-factorial RARE DR5 reporter, mRNA; actives raise or lower the signal. The procedure, abridged: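 Transfected HepG2 reporter cells are exposed to chemicals for 24 h. Then RNA is extracted and the DR5 element reporter transcript is measured by RT-PCR and capillary electrophoresis, with bidirectional curve fitting relative to DMSO.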

In test [10] the target is Transcription factor E2F1 (Homo sapiens) (UniProt Q01094). Briefly: ATG_E2F_CIS: Attagene CIS-FACTORIAL HepG2 Assay for human E2F Transcription Factor 1 (AID 2282935). Conditions: HepG2 Attagene cis-reporter, E2F reporter RNA transcripts; actives raise or lower the signal. Summed up: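 In this cis-factorial format, endogenous factor activity drives transfected reporters in HepG2; transcripts collected at 24 h are quantified by fluorescence after RT-PCR and capillary separation.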
Sequence of Transcription factor E2F1 (Homo sapiens) (Q01094 whole entry, looked up): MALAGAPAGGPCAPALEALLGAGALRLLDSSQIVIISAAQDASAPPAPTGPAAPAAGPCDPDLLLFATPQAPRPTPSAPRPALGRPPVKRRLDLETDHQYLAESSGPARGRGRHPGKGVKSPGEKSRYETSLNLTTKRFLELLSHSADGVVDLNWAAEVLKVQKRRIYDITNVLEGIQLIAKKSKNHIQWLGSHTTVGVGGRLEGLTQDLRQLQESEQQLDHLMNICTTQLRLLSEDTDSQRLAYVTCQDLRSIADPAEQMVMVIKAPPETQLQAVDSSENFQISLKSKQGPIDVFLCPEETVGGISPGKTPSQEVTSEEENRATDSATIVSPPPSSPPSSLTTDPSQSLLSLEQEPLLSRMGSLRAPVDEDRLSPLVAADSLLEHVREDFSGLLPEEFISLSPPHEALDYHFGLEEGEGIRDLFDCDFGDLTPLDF

Test [11] is described as follows: ATG_E_Box_CIS: Attagene CIS-FACTORIAL HepG2 Assay for human Enhancer Box (E-box) (AID 2282936). Conditions: HepG2 E-box cis-reporter transcription, actives raise or lower the signal. The procedure, abridged:
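Measured 24 h post-dosing in HepG2 cells transfected with multiple cis-regulated reporter units, signal being reporter mRNA induction detected by fluorescent RT-PCR with capillary electrophoresis; gain or loss fitted against DMSO.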

Test [12] in a line: ATG_M_61_CIS: Attagene CIS-FACTORIAL HepG2 Assay for M61 Transcription Factor (Internal Marker) (AID 2282937). Conditions: HepG2 Attagene CIS-FACTORIAL M61 internal marker reporter; actives raise or lower the signal. The procedure, abridged:
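Human liver HepG2, transient MRTU transfection (cis promoter elements), 24 h compound. Total RNA → oligo(dT) RT → PCR → FAM label → HpaI → CE. Internal background marker; bidirectional fitting, DMSO = baseline.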

Test [13] is described as follows: ATG_EGR_CIS: Attagene CIS-FACTORIAL HepG2 Assay for human Early Growth Response 1 (EGR1) (AID 2282938). Conditions: HepG2 Attagene CIS-FACTORIAL EGR reporter mRNA; actives raise or lower the signal. The procedure, abridged: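 Transient transfection of human HepG2 with multiple cis-regulated reporter units, chemical exposure 24 h, total RNA isolated. Reverse transcription, PCR, fluorescent labelling and capillary electrophoresis quantify reporter transcripts; activity fitted bidirectionally against DMSO.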

A short description of test [14]: ATG_M_19_CIS: Attagene CIS-FACTORIAL HepG2 Assay for M19 Transcription Factor (Internal Marker) (AID 2282939). Conditions: HepG2 Attagene CIS-FACTORIAL M19 internal marker reporter; actives raise or lower the signal. Summed up: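 Internal marker readout, fitted in both directions against DMSO, from HepG2 cells carrying transfected cis-element reporter constructs; RT-PCR and capillary electrophoresis of reporter mRNA after 24 h exposure.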

Test [15] in a line: ATG_ERE_CIS: Attagene CIS-FACTORIAL HepG2 Assay for Estrogen Response Element (ERE) (AID 2282940). The conditions noted are these: HepG2 ERE cis-reporter, Attagene RNA transcript; actives raise or lower the signal. The procedure, abridged:
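After 24 h compound treatment, RNA from transfected HepG2 cells was reverse-transcribed, reporter cDNA PCR-amplified, FAM-labelled, HpaI-cut and resolved by capillary electrophoresis. ERE-driven cis reporter transcripts reflect endogenous factors; gain or loss scored against DMSO.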

Test [16] can be described thus: ATG_Ets_CIS: Attagene CIS-FACTORIAL HepG2 Assay for human Erythroblast Transformation Specific (ETS) (AID 2282941). Conditions: HepG2 ETS cis-reporter transcription, actives raise or lower the signal. Summed up: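 RT-PCR/capillary electrophoresis fluorescence read-out of reporter mRNA; HepG2 transient multi-reporter transfection; 24 h compound exposure; gain or loss of signal fitted bidirectionally relative to DMSO.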

Test [17] deals with Hepatocyte nuclear factor 3-beta (Homo sapiens) (UniProt Q9Y261). In words: ATG_FoxA2_CIS: Attagene CIS-FACTORIAL HepG2 Assay for human Forkhead box A2 (FOXA2) (AID 2282942). The conditions noted are these: HepG2 cis-reporter transcription factor activity, 24 h; actives raise or lower the signal. Summed up: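 Transient MRTU transfection of HepG2 liver cells; 24 h treatment; total RNA → oligo(dT) RT → PCR → FAM primer extension → HpaI cut → CE. Bidirectional fit vs DMSO.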
Sequence of Hepatocyte nuclear factor 3-beta (Homo sapiens) (Q9Y261 whole entry, looked up): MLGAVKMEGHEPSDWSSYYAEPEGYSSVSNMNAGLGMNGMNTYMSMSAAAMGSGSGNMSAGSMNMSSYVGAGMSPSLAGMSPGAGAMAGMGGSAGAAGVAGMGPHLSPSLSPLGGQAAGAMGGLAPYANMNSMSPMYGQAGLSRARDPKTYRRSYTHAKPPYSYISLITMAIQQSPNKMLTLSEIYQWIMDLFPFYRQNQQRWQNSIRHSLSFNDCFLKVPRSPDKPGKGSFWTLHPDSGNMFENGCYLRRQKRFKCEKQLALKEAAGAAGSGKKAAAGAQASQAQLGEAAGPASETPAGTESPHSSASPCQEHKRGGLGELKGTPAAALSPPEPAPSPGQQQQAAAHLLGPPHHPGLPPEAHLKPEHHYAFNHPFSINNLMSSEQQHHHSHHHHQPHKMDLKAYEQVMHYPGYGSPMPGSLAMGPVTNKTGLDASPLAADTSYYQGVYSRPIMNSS

Test [18] in a line: ATG_GATA_CIS: Attagene CIS-FACTORIAL HepG2 Assay for human GATA Binding Protein (AID 2282944). The conditions noted are these: HepG2 GATA cis-element reporter, Attagene multiplex mRNA; actives raise or lower the signal. Summed up: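 Reporter transcripts from a GATA cis-regulated unit, among multiplexed reporters in transfected HepG2 cells, were measured by RT-PCR with capillary electrophoresis after 24 h dosing. Induction or loss scored relative to DMSO.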

Test [19] in a line: ATG_AP_1_CIS: Attagene CIS-FACTORIAL HepG2 Assay for human Activator Protein 1 (AP-1) (AID 2282931). Conditions: HepG2 Attagene cis-factorial AP-1 reporter mRNA; actives raise or lower the signal. Summed up:
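Transient MRTU transfection of HepG2 → 24 h chemical treatment → RNA isolation, RT-PCR, 6-FAM labelling, HpaI digest → capillary electrophoresis. Fit: bidirectional, DMSO negative control.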

Molecules are shown by their SMILES. Calls of active or inactive are those of the source. The calls were made as follows: active = hit-call score of the fitted dose curve at least 0.9, where 1 is the maximum; inactive = score below 0.9.

Sequence of CCAAT/enhancer-binding protein beta (Homo sapiens) (P17676 whole entry, looked up, the tested form may be a part): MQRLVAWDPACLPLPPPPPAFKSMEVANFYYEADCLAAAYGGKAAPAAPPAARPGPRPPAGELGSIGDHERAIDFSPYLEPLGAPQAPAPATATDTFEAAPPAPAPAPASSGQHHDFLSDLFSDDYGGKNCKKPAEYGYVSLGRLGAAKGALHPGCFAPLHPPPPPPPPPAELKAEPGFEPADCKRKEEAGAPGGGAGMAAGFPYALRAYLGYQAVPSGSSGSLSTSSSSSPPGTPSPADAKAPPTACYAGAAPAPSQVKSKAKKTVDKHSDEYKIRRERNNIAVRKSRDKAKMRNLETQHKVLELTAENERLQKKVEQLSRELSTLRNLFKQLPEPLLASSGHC
Sequence of Aryl hydrocarbon receptor (Homo sapiens) (P35869 whole entry, looked up): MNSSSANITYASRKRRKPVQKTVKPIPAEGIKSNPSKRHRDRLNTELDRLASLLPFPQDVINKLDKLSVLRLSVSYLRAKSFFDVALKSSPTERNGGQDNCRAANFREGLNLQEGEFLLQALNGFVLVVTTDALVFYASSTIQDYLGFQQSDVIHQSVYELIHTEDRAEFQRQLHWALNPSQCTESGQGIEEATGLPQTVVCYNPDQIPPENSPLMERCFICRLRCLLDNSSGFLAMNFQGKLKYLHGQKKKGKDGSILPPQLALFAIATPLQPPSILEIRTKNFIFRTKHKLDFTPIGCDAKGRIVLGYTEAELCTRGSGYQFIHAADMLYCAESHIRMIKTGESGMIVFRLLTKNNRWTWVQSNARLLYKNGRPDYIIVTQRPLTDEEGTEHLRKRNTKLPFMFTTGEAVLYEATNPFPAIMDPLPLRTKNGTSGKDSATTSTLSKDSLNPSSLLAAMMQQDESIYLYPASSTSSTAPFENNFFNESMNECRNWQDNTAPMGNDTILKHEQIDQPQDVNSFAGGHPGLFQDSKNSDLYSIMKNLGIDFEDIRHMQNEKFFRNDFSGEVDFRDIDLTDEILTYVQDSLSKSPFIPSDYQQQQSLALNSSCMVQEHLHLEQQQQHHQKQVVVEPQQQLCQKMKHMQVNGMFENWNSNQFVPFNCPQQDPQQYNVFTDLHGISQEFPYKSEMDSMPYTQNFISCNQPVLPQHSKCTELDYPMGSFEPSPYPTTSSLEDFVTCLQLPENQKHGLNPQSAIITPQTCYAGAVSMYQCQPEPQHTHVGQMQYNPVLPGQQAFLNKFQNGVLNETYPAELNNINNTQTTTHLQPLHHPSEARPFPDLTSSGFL
Sequence of Retinoic acid receptor alpha (Homo sapiens) (P10276 whole entry, looked up): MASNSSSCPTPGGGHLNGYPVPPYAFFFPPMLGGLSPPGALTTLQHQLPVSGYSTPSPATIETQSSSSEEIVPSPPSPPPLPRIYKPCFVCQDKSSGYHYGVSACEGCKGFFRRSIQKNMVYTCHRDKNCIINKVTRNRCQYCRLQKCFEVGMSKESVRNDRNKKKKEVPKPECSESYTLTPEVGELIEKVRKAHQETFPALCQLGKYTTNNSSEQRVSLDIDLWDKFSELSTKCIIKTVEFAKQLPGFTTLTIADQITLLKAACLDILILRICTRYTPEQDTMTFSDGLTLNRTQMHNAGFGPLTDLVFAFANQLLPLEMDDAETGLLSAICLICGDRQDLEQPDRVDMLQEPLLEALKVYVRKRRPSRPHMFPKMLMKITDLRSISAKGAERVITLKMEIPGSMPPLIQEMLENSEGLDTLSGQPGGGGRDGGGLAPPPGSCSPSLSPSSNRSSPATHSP

With `COc1nc(C)nc(NC(=O)NS(=O)(=O)c2ccccc2CCC(F)(F)F)n1`, the result in test [1], in test [2], in test [3], in [4], in test [5] and in test [6] was inactive. Also, the result in test [7], in [8], in test [9], in [10], in test [11] and in [12] was inactive. Also, the molecule was classed as inactive in test [13], in test [14], in test [15], in test [16], in [17] and in test [18].

As to `CS/C(C)=N/OC(=O)N(C)SN(C)C(=O)O/N=C(\C)SC`, the call in test [1], in test [2], in test [3], in test [4], in test [5] and in test [6] was inactive. Also, the molecule was classed as inactive in test [7], in test [8], in test [9], in test [10], in test [11] and in test [12]. The result in test [13], in test [14], in test [15], in test [16], in test [17] and in test [18] was inactive.

On to `CC1=C(C(=O)Nc2ccccc2)SCCO1`, for which the call in [1], in test [2], in test [3], in test [4], in test [5] and in [6] was inactive. Also, the outcome in test [19], in test [7], in test [8], in test [9], in [10] and in test [11] was inactive. Further, the outcome in test [12], in test [13], in [14], in test [15], in test [16] and in [17] was inactive. Also, the molecule was classed as inactive in test [18].

For the molecule `CC(C)Oc1cc(-n2nc(C(C)(C)C)oc2=O)c(Cl)cc1Cl`, the result in test [1], in test [2], in [3], in test [5], in [6] and in test [7] was inactive. In addition, the molecule was called inactive in test [10], in [11], in test [12], in [13], in test [14] and in [16]. The molecule was called inactive in test [17] and in test [18]. For the same molecule, the AC50 in test [4] is 6.05 µM (active); in [8], 50 µM (active); in [9], 0.86 µM (active); in test [15], 12.8 µM (active).

As to `Cc1cc(Cl)ccc1OCC(=O)O`, the call in [1], in test [2], in test [3], in test [4], in test [5] and in [6] was inactive. Also, the result in test [19], in test [7], in test [8], in [10], in test [11] and in [12] was inactive. Also, the call in test [13], in test [14], in test [15], in [16], in [17] and in test [18] was inactive.

Source of the values: PubChem BioAssay (EPA / NIEHS).
